Consider four compounds from PubChem BioAssay (NCATS).

Inconclusive results are not listed. The source made the active and inactive calls. Unless noted, calls come from the whole dose curve; as a rule, active = well fitted curve in the direction sought with a large enough effect; inconclusive = small, poorly fitted or top-dose-only effect, or another doubt; inactive = no such curve, though single readings can be large; an effect the other way counts as inactive or inconclusive.

A short description of test [1]: qHTS Assay for Identifying Gametocytocidal Compounds (AID 743244).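 Note: % is set by controls: 0 for no effect and ±100 for the full control effect; actives lower the fluorescent signal which means gametocytes are killed.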 Conditions: P. falciparum 3D7 stage III-V gametocytes, alamarBlue, 72 h; max response: stronger effect = lower value. A digest of the protocol:
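In this qHTS viability screen, late-stage 3D7 gametocytes are incubated with compound for 72 h, then with alamarBlue for 24 h; reduced resorufin fluorescence marks killing.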
Background: qHTS replaces the single test concentration by a dilution series.

Test [2] is described as follows: Drug repurposing screens with cells derived from glioblastoma tumor samples (AID 1345199). Note: % is set by controls: 0 for no effect and ±100 for the full control effect; nearly all actives have a fitted effect of over 40% in size. As to conditions: GBM patient neurospheres viability, ATP luminescence, 48 h; Potency: tumour line A; series mostly up to 45.9 µM. A digest of the protocol: (§1)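 Primary testing used CD133+ neurospheres from four GBM patients, seven concentrations, 48 h exposure and ATP-based viability; confirmation added three slower-growing patient lines.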

For test [3], the system named is astro. Described as above. Conditions: viability, ATP luminescence, 48 h; series mostly up to 45.9 µM. A digest of the protocol:
as §1

The nature of test [4]: P-glycoprotein substrates identified in KB-3-1 adenocarcinoma cell line, qHTS therapeutic library screen (AID 1346986).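 Note: potency is the fitted concentration of half-maximal effect; potency is for cytotoxicity meaning loss of cell viability; nearly all actives have a fitted effect of over 60% in size.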 In short, it runs like this: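 Dose-response cytotoxicity, KB-3-1 vs P-gp-high KB-8-5-11, no colchicine in assay medium. Read: CellTiter-Glo at 72 h.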
Test [5] can be described thus: P-glycoprotein substrates identified in KB-8-5-11 adenocarcinoma cell line, qHTS therapeutic library screen (AID 1346987). Note: potency is the fitted concentration of half-maximal effect; nearly all actives have a fitted effect of over 65% in size. In short, it runs like this:
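In this qHTS, P-gp-rich KB-8-5-11 cells received library compounds across a concentration range. Viability was quantified by luminescence after 72 h at 37 degree C.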

Test [6] can be described thus: Primary qHTS for inhibitors of nuclear receptor binding SET domain protein 2 (NSD2) in an isogenic RCH-ACV NSD2 p.E1099K mutant (9B) (AID 1645876). Note: potency is the fitted concentration of half-maximal effect; nearly all actives have a fitted effect of over 70% in size.
For test [7], the target named is Catechol O-methyltransferase (Homo sapiens) (UniProt P21964). Nature of the test: Confirmatory Screen for Target Class Profiling of Small Molecule Inhibitors of Methyltransferases (AID 1745852; calls by dose curve; note: potency is the fitted concentration of half-maximal effect). Conditions: MTase-Glo luminescence, SAH detection, recombinant enzyme; measured here: COMT max response; stronger effect = lower value.
The target of test [8] is Guanidinoacetate N-methyltransferase (Homo sapiens) (UniProt Q14353). The description is as above. As to conditions: activity change, negative = inhibition: at 57.3 µM (top of the series) unless noted.
In test [9] the target is Nicotinamide N-methyltransferase (Homo sapiens) (UniProt P40261). Described as above. As to conditions: MTase-Glo luminescence, SAH detection, recombinant enzyme; measured here: NNMT max response; stronger effect = lower value.
The target of test [10] is Phenylethanolamine N-methyltransferase (Homo sapiens) (UniProt P11086). Described as above. Conditions: MTase-Glo luminescence, SAH detection, recombinant enzyme; measured here: PNMT max response; stronger effect = lower value.
Test [11] deals with Glutathione peroxidase 1 (Homo sapiens) (UniProt P07203). Nature of the test: Primary qHTS Assay for Inhibitors of Recombinant Selenoprotein Glutathione Peroxidase 1 (GPX1) (AID 1845191). Note: nearly all actives have a fitted effect of over 65% in size. In short, it runs like this:
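NADPH consumption tracked by fluorescence at 340/450 nm between t=0 and t=15 min, room temperature. Final mix: 10 nM GPX1, 100 nM glutathione reductase, 1 mM GSH, 0.5 mM NADPH, 0.5 mM cumene hydroperoxide, 0.01% BSA; 30 min compound–enzyme preincubation.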

Test [12] can be described thus: qHTS assay for small molecule activators of the p53 signaling pathway (AID 651743; active = well fitted activation curve with a large enough effect in the signal ratio, not every such curve was filed as active; the % refers to the signal ratio; note: % of control where 0% means no effect). As to conditions: HCT-116 p53RE-bla, beta-lactamase FRET ratio, 16 h; activation: stronger effect = higher value. In short, it runs like this:
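A beta-lactamase reporter under p53 response element control, stably carried by HCT-116 cells, reported pathway activation. Test compounds were applied for 16 hours at 37 C, and fluorescence was measured 2 hours after adding the B/G FRET substrate.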

Test [13] in a line: qHTS assay for environmental chemicals that activate the Aryl hydrocarbon Receptor (AhR) signaling pathway (AID 651777). Note: % of control where 0% means no effect; nearly all actives have a fitted effect of over 15% in size. Conditions: 1A2-DRE human hepatoma cells, luciferase, 24 h; activation: stronger effect = higher value. A digest of the protocol: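 Concentration–response screening used 1,200 1A2-DRE cells per well, 24 hr compound exposure (37 C, 5% CO2), and One-Glo luminescence as the AhR-driven CYP1A2 reporter signal.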

Test [14] addresses Peroxisome proliferator-activated receptor alpha (Homo sapiens) (UniProt Q07869). Nature of the test: qHTS assay for small molecule agonists of the peroxisome proliferator-activated receptor alpha (PPARalpha) signaling pathway (AID 651778). Note: % of control where 0% means no effect. As to conditions: PathHunter PPARalpha complementation, chemiluminescence, 6 h; stronger effect = higher value. In short, it runs like this: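 Chemiluminescence from complemented enzyme reported PPARalpha activation in cells after 6 hr of compound treatment at 37 C. The detection reagent was incubated for 60 min at room temperature, and compounds were scored as agonists.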

A short description of test [15]: qHTS assay for small molecule agonists of the antioxidant response element (ARE) signaling pathway measured by Nrf2-dependant transcriptional activity (AID 720636; active = well fitted curve in the direction sought with a large enough effect in the repeat runs; an effect the other way counts as inactive or inconclusive; note: % of control where 0% means no effect). In short, it runs like this:
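Attachment 6 hr at 37 C, then compound versus DMSO vehicle for 16 hr in ARE-luc HepG2 cells (1% dialyzed FBS); luminescence recorded 30 min after ONE-Glo addition at room temperature.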

A short description of test [16]: qHTS assay for small molecule agonists of the antioxidant response element (ARE) signaling pathway measured by Nrf2-dependant transcriptional activity - cell viability counter screen (AID 720653; active = well fitted curve in the direction sought with a large enough effect in the repeat runs; an effect the other way counts as inactive or inconclusive; note: % is set by controls: 0 for no effect and ±100 for the full control effect). Conditions: ARE-bla HepG2 viability, CellTiter-Glo ATP luminescence, 16 h; max response: stronger effect = lower value. A digest of the protocol: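 Cytotoxicity counter screen: intracellular ATP quantified by CellTiter-Glo luminescence in the same ARE-bla HepG2 plates, after 16 h compound exposure and a 2 h beta-lactamase substrate step.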

Test [17] is described as follows: qHTS assay for cell viability of HEK293 cells (AID 743288). Note: % is set by controls: 0 for no effect and ±100 for the full control effect; nearly all actives have a fitted effect of over 50% in size. Conditions: ATP luminescence (CellTiter-Glo), 18 h; max response: stronger effect = lower value. A digest of the protocol:
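Quantitative high-throughput screen: compounds were pinned onto parental HEK293 cells (2,000 per well) after a minimum 5 h settling at 37 C, incubated 18 h at 37 C, and intracellular ATP measured by luciferase luminescence.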

The nature of test [18]: qHTS assay for cell viability of the p53RE-bla HCT-116 cell line (AID 743292). Note: % is set by controls: 0 for no effect and ±100 for the full control effect; nearly all actives have a fitted effect of over 55% in size. In short, it runs like this:
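Compound-exposed HCT-116 (p53RE-bla) cells, 4,000 per well, were kept 16 h at 37 C following a 5 h preincubation. Cell number was estimated from total ATP by CellTiter-Glo luminescence read after 30 min at room temperature.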

In test [19] the target is Nuclear receptor subfamily 1 group I member 2 (Rattus norvegicus) (UniProt Q9R1A7). The experiment in a line: qHTS assay for small molecule activators of the rat pregnane X receptor (rPXR) signaling pathway (AID 651751; call rule not given here; note: 0% is about no effect). As to conditions: rPXR reporter cells, luciferase (One-Glo), 24 h.
Test [20] in a line: qHTS assay for small molecule activators of the human pregnane X receptor (PXR) signaling pathway (AID 720659; call rule not given here; note: 0% is about no effect).

Chain of Nuclear receptor subfamily 1 group I member 2 (Rattus norvegicus) (Q9R1A7 whole entry, looked up): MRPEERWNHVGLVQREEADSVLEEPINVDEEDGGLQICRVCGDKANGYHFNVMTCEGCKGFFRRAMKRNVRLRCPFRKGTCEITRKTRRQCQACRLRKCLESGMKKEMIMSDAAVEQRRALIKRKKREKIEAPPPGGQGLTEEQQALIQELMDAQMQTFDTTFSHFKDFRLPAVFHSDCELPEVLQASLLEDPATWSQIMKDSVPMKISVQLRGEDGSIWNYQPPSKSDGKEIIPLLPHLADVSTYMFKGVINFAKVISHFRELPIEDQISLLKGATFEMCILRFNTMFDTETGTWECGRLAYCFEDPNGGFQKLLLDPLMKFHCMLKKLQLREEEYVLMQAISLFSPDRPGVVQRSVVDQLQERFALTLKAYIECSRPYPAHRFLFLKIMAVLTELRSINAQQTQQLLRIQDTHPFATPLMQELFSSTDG
Chain of Nicotinamide N-methyltransferase (Homo sapiens) (P40261 whole entry, looked up): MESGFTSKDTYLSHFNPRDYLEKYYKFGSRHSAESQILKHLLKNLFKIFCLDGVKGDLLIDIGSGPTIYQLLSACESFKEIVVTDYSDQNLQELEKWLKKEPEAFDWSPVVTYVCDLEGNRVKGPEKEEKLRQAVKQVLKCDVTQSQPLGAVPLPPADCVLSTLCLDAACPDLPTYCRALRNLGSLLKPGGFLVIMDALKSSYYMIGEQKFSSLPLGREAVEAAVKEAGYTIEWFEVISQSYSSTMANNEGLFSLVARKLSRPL
Chain of Glutathione peroxidase 1 (Homo sapiens) (P07203 whole entry, looked up): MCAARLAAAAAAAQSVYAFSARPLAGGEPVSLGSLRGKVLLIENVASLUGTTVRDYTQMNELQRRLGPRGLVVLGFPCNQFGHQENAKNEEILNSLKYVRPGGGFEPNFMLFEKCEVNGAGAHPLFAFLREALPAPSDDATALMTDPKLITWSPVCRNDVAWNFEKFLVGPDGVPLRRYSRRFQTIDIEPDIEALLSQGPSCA
Chain of Phenylethanolamine N-methyltransferase (Homo sapiens) (P11086 whole entry, looked up): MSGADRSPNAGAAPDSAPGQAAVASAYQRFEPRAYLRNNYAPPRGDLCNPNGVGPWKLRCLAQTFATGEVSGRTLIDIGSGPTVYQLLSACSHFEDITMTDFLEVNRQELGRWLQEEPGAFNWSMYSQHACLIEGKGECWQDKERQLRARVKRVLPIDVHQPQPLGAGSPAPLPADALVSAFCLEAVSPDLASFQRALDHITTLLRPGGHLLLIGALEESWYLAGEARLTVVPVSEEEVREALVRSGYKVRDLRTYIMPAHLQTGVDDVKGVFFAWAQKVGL
Chain of Catechol O-methyltransferase (Homo sapiens) (P21964 whole entry, looked up): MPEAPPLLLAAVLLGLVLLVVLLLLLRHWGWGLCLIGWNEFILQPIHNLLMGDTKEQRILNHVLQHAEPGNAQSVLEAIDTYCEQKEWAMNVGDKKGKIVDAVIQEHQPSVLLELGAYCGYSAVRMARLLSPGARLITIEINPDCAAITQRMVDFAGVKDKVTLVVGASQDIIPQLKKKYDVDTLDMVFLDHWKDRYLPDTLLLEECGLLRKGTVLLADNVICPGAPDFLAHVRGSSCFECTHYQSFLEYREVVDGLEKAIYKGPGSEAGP
Chain of Peroxisome proliferator-activated receptor alpha (Homo sapiens) (Q07869 whole entry, looked up): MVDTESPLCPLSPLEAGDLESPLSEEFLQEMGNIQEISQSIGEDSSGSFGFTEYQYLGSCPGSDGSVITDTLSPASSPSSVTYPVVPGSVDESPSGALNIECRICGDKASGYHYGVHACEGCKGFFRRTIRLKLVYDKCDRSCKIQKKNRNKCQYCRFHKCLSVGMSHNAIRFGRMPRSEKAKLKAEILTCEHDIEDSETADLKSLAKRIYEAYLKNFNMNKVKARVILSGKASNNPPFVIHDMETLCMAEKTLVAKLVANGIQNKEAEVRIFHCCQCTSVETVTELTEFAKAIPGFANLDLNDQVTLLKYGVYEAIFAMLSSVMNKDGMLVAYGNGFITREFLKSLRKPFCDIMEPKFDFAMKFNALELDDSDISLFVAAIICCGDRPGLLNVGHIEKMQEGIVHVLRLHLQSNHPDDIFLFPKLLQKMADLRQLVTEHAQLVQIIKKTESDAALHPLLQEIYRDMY

Turning to `c1ccc2c(c1)Sc1ccccc1N2C[C@@H]1CN2CCC1CC2`, the max response in test [1] is -2.33% (inactive). The Potency entry in test [2] and in test [3] was “inactive” in each case.
As for `CC1Oc2cc3c(-c4c(O)cc(O)c5c(O)c6c(cc45)OC(C)C(C)C6=O)c(O)cc(O)c3c(O)c2C(=O)C1C` (centres undefined), the Potency is 5.8 µM (active) in test [4], 8.2 µM (active) in test [5], 1.3 µM (active) in test [6] and 24.1 µM (active) in [8]. Also, the activity in test [7] was -48.2%; in [9], -21.1%; in test [10], -60.9%. In test [11], the Potency result is “inactive”.
For the compound `C#C[C@]1(OC(=O)CCCCCC)CC[C@H]2[C@@H]3CCC4=CC(=O)CC[C@@H]4[C@H]3CC[C@@]21C`, in [1], the max response was -5.44% (inactive). The Potency in test [5] was 20.6 µM (active).
For the compound `C[C@]12CC[C@H]3[C@@H](CCC4=CC(=O)CC[C@@]43C)[C@@H]1CC[C@H]2O`, the figures for the activation in test [12] and in test [13] were 0.0688% (inactive) and -2.33% (inactive), respectively. The max response was -2.25% (inactive) in test [14]; 1.08% (inactive) in [16]; -4.18% (inactive) in test [1]; -7.89% (inactive) in test [17]; 3.9% (inactive) in [19]. The Potency entry in test [15] and in [2] was “inactive” each time. In addition, the outcome in test [18] and in test [20] was “inactive” throughout.
